PubChem BioAssay AID1259354 (Paczesny and Yang Labs, IUPUI and University of Michigan, 2018)
Values joined by “and” are separate entries in the source; they are usually repeats but may differ in a detail not shown here. Equal entries are not always repeated. About 1,800 (2.3%) of roughly 78,000 compounds were called active. Another 27% or so got no clear call; they are omitted. Rule as the data show it: active = inhibition above about 30%; inconclusive = mostly about 10% to 28%; inactive = weaker than that. What follows is part of a selection rich in actives, with near analogues and random picks from the rest.

Target: Interleukin-1 receptor-like 1 (Homo sapiens) (UniProt Q01638)
Sequence (Q01638 whole entry, looked up): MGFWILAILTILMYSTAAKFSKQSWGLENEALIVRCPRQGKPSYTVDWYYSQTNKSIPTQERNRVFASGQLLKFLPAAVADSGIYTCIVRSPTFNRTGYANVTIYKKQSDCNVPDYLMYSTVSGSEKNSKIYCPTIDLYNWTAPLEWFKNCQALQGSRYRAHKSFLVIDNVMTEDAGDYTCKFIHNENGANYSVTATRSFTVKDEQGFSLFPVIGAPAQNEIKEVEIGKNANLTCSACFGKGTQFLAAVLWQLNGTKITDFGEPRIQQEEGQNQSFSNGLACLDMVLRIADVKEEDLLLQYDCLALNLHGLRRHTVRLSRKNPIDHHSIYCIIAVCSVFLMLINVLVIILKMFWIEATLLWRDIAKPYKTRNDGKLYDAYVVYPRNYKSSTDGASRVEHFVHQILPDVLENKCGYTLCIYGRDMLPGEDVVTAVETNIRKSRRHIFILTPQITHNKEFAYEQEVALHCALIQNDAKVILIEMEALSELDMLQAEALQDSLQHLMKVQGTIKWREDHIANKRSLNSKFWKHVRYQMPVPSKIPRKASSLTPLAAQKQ
Assay: inhibitors of human ST2 (IL1RL1) binding to IL-33, primary screen, biochemical, AlphaLISA (AID 1259354)
Conditions: AlphaLISA ST2-Fc/biotin-IL-33 interaction, 1 h; at 17 µM, hits give high values

Structure (SMILES) | inhibition
O=c1c2c(nc(SCc3ccccc3)n1-c1ccc(Br)cc1)CCS2 | inactive
O=C(NC1CCCCC1)N1CCC(n2cc(-c3ccccn3)nn2)CC1 | inactive
COCc1cc(CNC(=O)c2csc3c2CCCC3)[nH]n1 | inactive
CC(c1cccs1)N(C)Cc1ccc(C#CC(C)(C)O)s1 (stereo unspecified) | inactive
CCNc1nc(NCC)n2c(SCC(=O)c3ccc(C(C)(C)C)cc3)nnc2n1 | 36% (active)
CCCCNC(=O)CNC(=O)Cn1ccc2ccccc2c1=O | inactive
COc1ccc(N2CN=c3s/c(=C/c4ccc([N+](=O)[O-])cc4)c(=O)n3C2)cc1 | inactive
O=C(O)Cn1c2ccccc2c2cc(Cl)ccc21 | inactive
COC(=O)CNS(=O)(=O)c1ccc(OC)cc1 | inactive
Cc1cc2c(Nc3cccc(Cl)c3C)ncnc2s1 | inactive
CCOc1cc(/C=C2\C(=O)NC(=O)N(c3ccc(Br)cc3)C2=O)ccc1O | inactive
COc1ccc(-c2cnc(N)cn2)cc1C | inactive
CC(=O)Nc1ccc(S(=O)(=O)NCCNc2ccc([N+](=O)[O-])cc2Cl)cc1 | inactive
CC(=O)Nc1nonc1N1C(=N)S/C(=C\c2ccc(-c3cccc(F)c3)o2)C1=O | inactive
COc1ccccc1C(=O)Nc1ccc2c(c1)NC(=O)CC2c1ncc[nH]1 (stereo unspecified) | inactive
O=C1CC(c2ccccc2)=NN1c1ccc([N+](=O)[O-])cc1 | 43% (active)
COc1cccc(N2CCN(S(=O)(=O)c3ccc4c(c3)c(=O)n(C)c(=O)n4C)CC2)c1 | inactive
CN(C)c1ccc(/C=C\c2nc3ccccc3c(=O)n2-c2ccc(C(=O)O)cc2)cc1 | inactive
CN(Cc1ccccc1)C(=O)C1(S(=O)(=O)c2ccc(Cl)cc2)CC1 | inactive
C=CCOc1ccc(C2C(C(=O)OCC(C)C)=C(C)N=C3SCCC(=O)N32)cc1 (stereo unspecified) | inactive
COc1ccc(-c2cccc(-n3cccn3)c2)cc1C(N)=O | inactive
OCCNc1c(F)c(F)nc(N2CCOCC2)c1F | inactive

Structure (SMILES) | inhibition
CN(C)C(=O)c1ccc(S(=O)(=O)NC2CCCCCC2)s1 | inactive
Cc1ccc(N2NC(=O)/C(=C/c3ccc4c(c3)OCO4)C2=O)cc1Cl | inactive
Cc1csc(SCC(=O)N2CCC(c3cc(C(C)C)n[nH]3)CC2)n1 | inactive
O=C(Nc1nnc(-c2cccs2)o1)c1ccc(S(=O)(=O)N2CCCc3ccccc32)cc1 | inactive
COc1cc(OC)cc(C(=O)Nc2cc(N3CCCS3(=O)=O)ccc2OC)c1 | inactive
CC1CC(C)CN(C2CC(=O)N(c3ccc(Br)cc3Br)C2=O)C1 (stereo unspecified) | inactive
Cc1c(Cl)c([N+](=O)[O-])nn1CCCC(=O)Nc1cc(Cl)ccc1Cl | inactive
O=C(CN1C(=O)CC(c2ccccc2)Sc2ccccc21)NCc1ccco1 (stereo unspecified) | inactive
CCC(C(=O)NCc1ccccc1Cl)c1ccccc1 (stereo unspecified) | inactive
Cn1c(=O)cc(SCC(=O)N2CCN(C(=O)c3ccco3)CC2)c2ccccc21 | inactive
CN1CCCC2(CC1)CCN(C(=O)c1cc3ccccc3n(C)c1=O)CC2 | inactive
Cc1nn(-c2ccccn2)c2c1C(=O)/C(=C/Nc1cccc(C(F)(F)F)c1)CC2 | 35% (active)
CC(C)c1ccc(CNCCCN(C)C)cc1 | inactive
O=C(Nc1ccc2c(c1)OCCO2)c1cc2cc3ccc(Cl)cc3nc2o1 | 47% (active)
O=C(Nc1cccc(-c2cccc(Cl)c2)c1)C1CCN(C(=O)c2ccccc2)CC1 | inactive
O=C(c1ccccc1Cl)N1CCCCC1 | inactive
O=C(NC1CCCCCCC1)c1cccs1 | inactive
O=C1CCCN1C1CCN(Cc2nnc(C3CC3)o2)CC1 | inactive
O=C(CCn1cnnn1)NCc1cnn2ccccc12 | 30% (active)
Cc1cccc(C(CC(=O)N2CCOCC2)c2ccccc2)c1O (stereo unspecified) | inactive
N#C/C(=C\c1ccc(-c2cccc([N+](=O)[O-])c2)o1)C(=O)Nc1cccc(C(F)(F)F)c1 | 30% (active)
CCOC(=O)c1c(C)n(C)c2ccc(OC(=O)c3ccc(OC)cc3)cc12 | inactive

Structure (SMILES) | inhibition
COc1ccc(Cl)cc1C(=O)N1CCN(c2cccc(Cl)c2)CC1 | inactive
O=C(NC[C@H]1O[C@@H](CO)[C@@H](O)[C@H]1N1CCc2ccccc2C1)Nc1ccccc1 | inactive
CCOc1ccc(Br)c(/C=C2\C(=O)Nc3ccc(Br)cc32)c1 | 60% (active)
COc1ccc(C2=NN(C(C)=O)C(c3cc(OC)ccc3OC)C2)cc1 (stereo unspecified) | inactive
O=S(=O)(c1ccccc1)N1CCN(c2cc(-c3ccc(F)cc3)ncn2)CC1 | inactive
COc1ccc(N2CN=c3s/c(=C\c4ccccn4)c(=O)n3C2)cc1 | 32% (active)
Cc1cccc(OCC(=O)Nc2ccc(-c3nc4ncccc4o3)cc2)c1 | inactive
CC(C)c1ccc(NC2CCCN(C(=O)CCc3nc(-c4ccccc4)no3)C2)cc1 (stereo unspecified) | inactive
Cc1cc(NC(=O)C(NS(=O)(=O)c2cccs2)C(C)C)ccc1Br (stereo unspecified) | inactive
CC(CN1CCC(C(N)=O)CC1)c1ccccc1 (stereo unspecified) | inactive
N#Cc1c(-n2ncnc2-c2ccc3c(c2)OCO3)sc2c1CCCC2 | 47% (active)
CCN(CC)S(=O)(=O)c1ccc(C(=O)Nc2nnc(-c3cc(OC)cc(OC)c3)o2)cc1 | inactive
CCc1nc(C)ccc1OCC(=O)N1CCC2(CN(C)C(=O)O2)C1 (stereo unspecified) | 30% (active)
CC1CCc2nc(NC(=O)c3ccc(S(=O)(=O)N4CCc5ccccc54)cc3)sc2C1 (stereo unspecified) | 30% (active)
Cc1nn(C(=O)c2cccs2)c(C)c1Sc1ccccc1 | inactive
O=C(CSC1=Nc2ccccc2C2=NC(Cc3ccccc3)C(=O)N12)NC1CCCCC1 (stereo unspecified) | inactive
Clc1ccc(OCCN2CCCCCC2)cc1 | inactive
O=c1nc2cc3[nH]c4c(=O)c5ccccc5c4[nH]c3cc2n1 | 46% (active)
CCOc1ccc2[nH]c(C(=O)O)c(CCN)c2c1 | inactive
CC(C(=O)NC1CC1)N1CCc2[nH]nc(C(c3ccccc3)c3ccccc3)c2C1 (stereo unspecified) | 97% (active)
CCc1ccc(S(=O)(=O)N=C2C=C(Nc3ccc(OC)cc3)C(=O)c3ccccc32)cc1 | 95% (active)
CC(=O)Nc1ncc2c(n1)CC(c1ccc(F)cc1)CC2=O (stereo unspecified) | inactive

Structure (SMILES) | inhibition
O=S(=O)(Nc1ccccc1Br)c1ccccc1 | inactive
COc1ccc(Nc2nc(Nc3ccc(OC)cc3)nc(N3CCNCC3)n2)cc1 | 31% (active)
CCCC(=O)c1c(OC)cc(O)c(CC)c1O | inactive
CC1=Nc2c(ccc3cccnc23)C1(C)C | 36% (active)
Nc1ccc(Oc2ccc(Cl)cc2)cc1 | 37% (active)
CC(C)N(C(=O)Cn1c(Cl)nc2c1c(=O)n(C)c(=O)n2C)c1ccccc1 | inactive
COc1ccc(-c2csc(=Nc3ccccc3)n2C)cc1 | 59% (active) and 52% (active)
O=C(CN1C(=O)C2CCCCN2C(=O)c2ccccc21)NCC1CCCO1 (stereo unspecified) | inactive
CCOc1ccc(NC(=O)CSc2nc3c(c(=O)n2-c2ccccc2)SCC3)cc1 | inactive
Cc1[nH]c2ccc(CNC(=O)[C@@H](O)Cc3ccccc3)cc2c1C | inactive
Cc1cccc(C)c1NC(=O)c1ccc(F)cc1 | inactive
CC1(c2ccccc2NC(=O)c2ccc([N+](=O)[O-])cc2)CC1 | 30% (active)
CSCCC(NS(=O)(=O)c1cccc2nsnc12)C(=O)O (stereo unspecified) | inactive
Cc1cc(Cl)ccc1NC(=O)COc1ccc([N+](=O)[O-])cc1 | inactive
C/C(=C/c1nsc(Nc2ccc(Cl)cc2)n1)NC1CC(C)(C)NC(C)(C)C1 | inactive
Cc1nc(CC(=O)NCCc2csc(-c3cccnc3)n2)cs1 | inactive
O=C(O)c1ccc(O)c(C=Nc2ccc3oc(-c4ccccc4)nc3c2)c1 | inactive
O=C(Nc1ccc(Cl)cc1)Nc1ccc2n(c1=O)C[C@H]1C[C@@H]2CN(C(=O)Cc2cccs2)C1 | inactive
COc1ccc([N+](=O)[O-])cc1NC(=O)c1ccc(-c2ccccc2)cc1 | inactive
COc1ccc(CC(=O)Nc2ccc(-c3nnc(-c4ccccc4)o3)cc2)cc1 | inactive
CCSc1nnc(NC(=O)Nc2ccc(Cl)cc2)s1 | inactive
O=C(c1ccnc(-n2cnnc2)c1)N1CCC2(CC1)C(=O)Nc1ccccc12 | inactive

Structure (SMILES) | inhibition
CCOc1ccc(Cn2c(CNS(=O)(=O)c3cnn(C(F)F)c3C)nc3cccnc32)cc1 | inactive
O=C(COc1cccc([N+](=O)[O-])c1)Nc1ccc(-c2nnc(-c3ccco3)o2)cc1 | 45% (active)
CCCCN(CC)S(=O)(=O)c1ccc2[nH]c(=O)cc(C(=O)NC3CCCCC3C)c2c1 (stereo unspecified) | inactive
N#Cc1c(-n2ncnc2-c2ccccc2)sc2c1CCCC2 | 31% (active)
COC(=O)c1nc2n(n1)C(c1ccc(F)cc1)C1=C(CCCC1=O)N2 (stereo unspecified) | inactive
Cc1nn(C(=O)/C=C/c2ccccc2)c(C)c1Sc1ccccc1 | 39% (active)
CNc1nc2c(C)cccn2c(=O)c1C=Nc1ccc(OC)cc1 | 98% (active)
Cc1cc(C)c(C#N)c(SCC(=O)c2ccc3c(c2)OCO3)n1 | inactive
COc1ccc(NC(=O)Cn2cnc3scc(-c4ccccc4)c3c2=O)cc1Cl | inactive
COc1ccc(Cl)cc1NC(=O)c1nn(-c2ccc(Cl)cc2)c(=O)c2ccccc12 | inactive
Cc1ccc(N(C(=O)c2ccccc2Br)C2C=CS(=O)(=O)C2)cc1C (stereo unspecified) | inactive
Cc1ccc(C(=O)Nc2ccc3nn(-c4ccccc4)nc3c2)cc1 | inactive
Fc1ccc(C=Nc2c(-c3ccco3)nc3ccccn23)cc1 | 49% (active)
CCOc1ccc(C(C)=O)cc1N1C(=O)C2C3C=CC(CC3)C2C1=O (stereo unspecified) | inactive
COc1ccc(S(=O)(=O)NC(c2ccccc2)c2ccccc2)cc1 | inactive
O=C(C1CCCN(Cc2c[nH]c3ccccc23)C1)N1CCCCCC1 (stereo unspecified) | inactive
O=[N+]([O-])c1cccc(-c2noc([C@@H]3C[C@@H](O)CN3Cc3ccc(C(F)(F)F)cc3)n2)c1 | inactive
COc1ccc(Nc2ccn(-c3nc(-c4ccccc4)oc3-c3ccccc3)c(=O)n2)cc1 | inactive
